molecular target: E3 ubiquitin-protein ligase XIAP (Homo sapiens) (UniProt P98170); experiment: small molecules binding XIAP protein – biophysical, small-molecule microarray, fluorescence 635 nm, primary screen (AID 1181); conditions: higher = more signal;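 note: score merges 667 nm emission and signal to noise over triplicate slides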
Sequence (P98170 whole entry, looked up): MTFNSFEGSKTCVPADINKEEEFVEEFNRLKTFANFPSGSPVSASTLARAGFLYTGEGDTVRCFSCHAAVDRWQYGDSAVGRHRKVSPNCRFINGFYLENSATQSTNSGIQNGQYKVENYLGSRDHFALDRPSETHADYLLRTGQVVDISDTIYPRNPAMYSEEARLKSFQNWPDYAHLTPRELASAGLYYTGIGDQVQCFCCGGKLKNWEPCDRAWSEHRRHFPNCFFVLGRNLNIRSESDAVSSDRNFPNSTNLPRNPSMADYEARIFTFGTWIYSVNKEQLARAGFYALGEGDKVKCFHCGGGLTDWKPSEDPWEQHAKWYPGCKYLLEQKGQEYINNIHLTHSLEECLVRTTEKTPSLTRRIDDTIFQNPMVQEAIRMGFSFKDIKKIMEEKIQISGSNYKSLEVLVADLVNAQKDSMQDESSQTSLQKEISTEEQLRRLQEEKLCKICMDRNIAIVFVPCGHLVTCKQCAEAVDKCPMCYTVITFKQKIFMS

Compound | composite z-score
COc1cc(OC)c(C(O)C2C=CC3C(=O)NC(=O)C3N2Nc2ccccn2)cc1Br (centres undefined) | -0.0525
C=CCNC(=O)[C@@H]1[C@H]2C(=O)O[C@H](c3ccccc3)[C@H](c3ccccc3)N2[C@H](c2ccc(OCCO)cc2)[C@@]12C(=O)N(C(=O)OCCOC)c1ccc(C#CCC(C(=O)OC)C(=O)OC)cc12 | 0.284
COC(=O)c1c(CC[C@@H](CO)NC(=O)NCCc2c[nH]c3ccccc23)oc(C(=O)Cc2ccccc2)c1C(=O)OC | -0.406
O=C(O)[C@H](Cc1ccccc1)n1cc(-c2ccccc2)nn1 | 0.0812
CC(C)NC(=O)[C@@]1(Cc2ccccc2I)c2ccccc2C(=O)N(Cc2ccccc2Cl)[C@H]1c1ccc(CO)cc1 | 0.0049
CC(C)=CCCC(C)=CC(O)C1C=CC2C(=O)N(c3ccccc3)C(=O)C2N1Nc1ccc(C(C)C)cc1 (centres undefined) | -0.0382
[N-]=[N+]=NCc1ccccc1[C@H]1OC(c2ccc(OCCCO)cc2)=N[C@@]1(Cc1ccccc1)C(=O)N1CCCCC1 | -0.0622
CC(C)N1CC=CC23O[C@@H]4C=CCOC(=O)[C@@H]4[C@H]2C(=O)N(CCCCCO)[C@@H]3C1=O (some centres undefined) | -0.216
CCOC(=O)[C@H]1C/C=C/C[C@H](C(=O)OCC)C(=O)O[C@H]2[C@@H](OC)O[C@H](CO)[C@@H](OC(=O)c3ccc(Br)cc3)[C@@H]2OC1=O | -0.283
O=C(O)[C@H]1C[C@H]2C(=O)N3CCC[C@H]3C(=O)N2[C@H]1c1ccc(O)cc1 | 0.125
[N-]=[N+]=Nc1ccccc1C[C@@]1(C(=O)N2CCCCC2)N=C(c2ccc(OCCCO)cc2)O[C@@H]1c1ccccc1N=[N+]=[N-] | -0.0102
CCOC(=O)C1=CC[C@@H](c2ccccc2)N(S(=O)(=O)c2ccc(C)cc2)[C@H]1c1ccc(CC)cc1 | -0.11
O=C1[C@H]2C=C(Br)[C@H](C[C@@H]2OCCCCCCO)[C@@]12CO2 | -0.395
COc1cc2c(cc1O)C(c1cccs1)N(Cc1ccc([N+](=O)[O-])o1)CC2 (centres undefined) | -0.102
CCCNC(=O)[C@@]1(Sc2ccc(C)cc2)CC(=O)N(Cc2ccccc2C(F)(F)F)[C@@H]1c1ccc(CO)cc1I | -0.181
O=C1OCCC=C[C@H]2OC34C=CCN(Cn5nnc6ccccc65)C(=O)[C@H]3N(CCO)C(=O)[C@@H]4C12 (some centres undefined) | -0.146
C=CCNC(=O)[C@@H]1[C@H]2C(=O)O[C@H](c3ccccc3)[C@H](c3ccccc3)N2[C@H](c2ccc(OCCO)cc2)[C@@]12C(=O)N(C(=O)OCCOC)c1ccc(C#CCNC(N)=O)cc12 | -0.16
CCCC1(C(=O)OC)C=C2C(=C(c3ccccc3)C(=O)C2C)CN1 (centres undefined) | 0.192
O=C1O[C@@H](c2ccccc2)[C@@H](c2ccccc2)N2[C@@H](c3ccc(OCCO)cc3)[C@]3(C(=O)Nc4ccc(C#CCCO)cc43)[C@@H](C(=O)NC[C@H](O)c3ccccc3)[C@H]12 | -0.0249
COc1ccc(CCNC(=O)[C@@]2(c3ccc([N+](=O)[O-])cc3)CC(=O)N(CC34CC5CC(CC(C5)C3)C4)[C@@H]2c2ccc(CO)cc2I)cc1 | -0.195
COc1ccc([C@H]2C[C@H]3C(Br)=C[C@@]2(CO)C(=O)[C@]32CO2)cc1 | 0.0009
O=C(NC1CC1)[C@@H]1c2ccccc2C(=O)N(Cc2cc(F)cc(C(F)(F)F)c2)[C@H]1c1ccc(CO)cc1 | -0.0527
COC(=O)[C@@]1(Cc2ccc(OC)cc2)[C@H]2c3cc(C(=O)N4CCCC4)n(CCCNc4ncc(C(F)(F)F)cc4Cl)c3C[C@H]2CN1C(=O)c1ccccc1 | 0.0986
CO[C@H]1O[C@H](CO)[C@@H](OC(=O)Nc2ccc(Oc3ccccc3)cc2)[C@H](OC(=O)Nc2ccc3c(c2)OCO3)[C@@H]1OC(=O)Nc1ccc2c(c1)OCO2 | 0.222
C=C(CCCC)/C(=C/C[C@H](OC(C)=O)c1ccccc1OCCO)c1cnc2ccccc2c1 | -0.13
CC(C)(C)OC(=O)CC[C@@]1(C(=O)N2CCCCC2)N=C(c2ccc(OCCCO)cc2)O[C@@H]1c1ccccc1 | 0.138
O=C(CS)NCCCCCNC(=O)[C@@H]1C[C@@H]2C(=O)NCC(=O)N2[C@@H]1c1ccc(O)cc1 | -0.0536
CCCCN1CC=CC23O[C@@H]4/C=C\CCCOC(=O)C4[C@H]2C(=O)N(CCCCCO)[C@@H]3C1=O (some centres undefined) | 0.161
COc1ccc(C(=O)Nc2cccc(CN3C(=O)[C@]4(O[C@H](CCn5cc(CCO)nn5)[C@@H]([Si](C)(C)c5ccc(OC)cc5)[C@@H]4C)c4ccccc43)c2)cc1 | -0.173
